In the library only some 2.4% were active in any assay of this set; here they are far more common.
SENP7 block = SENP7 protease inhibition. Q9BQF6. recombinant SENP7, Z-RLRGG-aminoluciferin luminescence, 40 min. inhibition, % at 5 µM. 330,000 compounds, 1.5% hits. AID 434973;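 active = inhibition above about 50% at the single test dose, limit read from the data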;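 also: plate controls were DMSO with enzyme for no effect and no enzyme buffer wells for full effect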
SENP8 block-1 = inhibitors of human SENP8 protease. purified SENP8, Z-RLRGG-aminoluciferin cleavage, luminescence. inhibition, % at 10 µM. 330,000 compounds, 1.2% hits. AID 2540; in the data active = inhibition above about 50%
Platelet DG rel = modulates dense granule release in human platelets | human platelet-rich plasma, SFLLRN dense granule ATP release, luminescence | inhibition, %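 (compounds screened at 7.5 µM in platelet-rich plasma)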 | 300,000 compounds, 0.22% hits | AID 1663;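 active = mean replicate score, as percent of positive control, at or above 50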
SENP8 block-2 = blocks human SENP8 cleavage of Nedd8 substrate; Q96LD8; recombinant SENP8, Nedd8 substrate fluorescence; inhibition, % at 20 µM; 360,000 compounds, 0.64% hits; in the data active = inhibition mostly above about 40%, no sharp cut-off; inactive = mostly below about 27%
SENP6 inh = inhibitors of human SENP6 protease. AID 2599. 330,000 compounds, 1.8% hits. inhibition, % at 10 µM. Recombinant SENP6 catalytic domain, aminoluciferin luminescence;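 active = inhibition above about 50% at the single tested dose, limit read from the data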;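 also: plate controls were DMSO wells with enzyme for no effect and DMSO wells lacking enzyme for full effect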
Target sequence (Q9GZR1 628-1112 limits assumed): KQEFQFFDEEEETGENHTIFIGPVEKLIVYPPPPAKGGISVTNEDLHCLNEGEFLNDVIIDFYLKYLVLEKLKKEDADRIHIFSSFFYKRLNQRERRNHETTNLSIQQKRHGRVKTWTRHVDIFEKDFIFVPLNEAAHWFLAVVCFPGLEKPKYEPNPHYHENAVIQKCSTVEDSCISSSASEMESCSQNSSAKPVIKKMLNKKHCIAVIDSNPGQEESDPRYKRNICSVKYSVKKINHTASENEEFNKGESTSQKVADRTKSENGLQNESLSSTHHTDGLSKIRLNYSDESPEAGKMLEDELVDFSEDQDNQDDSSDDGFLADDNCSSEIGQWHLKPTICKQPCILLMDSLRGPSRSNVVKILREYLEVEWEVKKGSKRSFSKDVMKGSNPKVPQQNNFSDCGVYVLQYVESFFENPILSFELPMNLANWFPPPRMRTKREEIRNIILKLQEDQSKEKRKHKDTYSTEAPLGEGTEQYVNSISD
SENP8 confirm = confirmation of human SENP8 protease inhibitors. 6,200 compounds, 40% hits. inhibition, % at 12.5 µM. AID 488912. Recombinant SENP8, Z-RLRGG-aminoluciferin luminescence, 60 min. shares compounds with SENP7 block;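 active = mean inhibition across replicates above about 50%, limit read from the data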
SENP6 confirm = confirmation of human SENP6 protease inhibitors; 6,200 compounds, 58% hits; inhibition, % at 12.5 µM; shares compounds with SENP7 block; recombinant SENP6, Z-RLRGG-aminoluciferin luminescence
SENP7 confirm = confirmation of human SENP7 protease inhibitors | shares compounds with SENP7 block | recombinant SENP7, Z-RLRGG-aminoluciferin luminescence, 40 min | inhibition, % at 12.5 µM | 6,200 compounds, 69% hits | AID 488917
Casp3 select = inhibits human caspase-3 in SENP selectivity test | shares compounds with SENP7 block | purified caspase-3, Z-DEVD-aminoluciferin luminescence, 60 min | inhibition, % at 12.5 µM | 6,200 compounds, 60% hits | AID 488918;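 active = mean inhibition above about 50%, limit read from the data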;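 also: plate controls were enzyme with DMSO for no effect and wells without caspase-3 for full effect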
Luc interf = interferes with luciferase luminescence in SENP counter-screen. 6,200 compounds, 39% hits. inhibition, % at 12.5 µM. shares compounds with SENP7 block. Pre-incubated SENP8/Z-RLRGG-aminoluciferin, luciferase luminescence interference;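 active = mean inhibition above about 50% when retested at one dose, limit read from the data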;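 also: plate controls were DMSO wells with completed reaction for no effect and substrate without enzyme for full effect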
Active calls of the source: *; i = inactive; . = no result given.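 The calls were made as follows, unless noted: active = mean inhibition above about 50% in the one-dose retest (limit read from the data); inactive = the rest.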

SMILES	SENP7 block	SENP8 block-1	Platelet DG rel	SENP8 block-2	SENP6 inh	SENP8 confirm	SENP6 confirm	SENP7 confirm	Casp3 select	Luc interf
CCOc1ccc(N=C(C)C2=C(O)c3ccccc3C2=O)cc1	84*	78*	-1	30	85*	29	32	46	31	12
O=C(c1cc(=O)[nH]c2ccccc12)N(Cc1nnc(-c2ccccc2Cl)o1)C1CC1	-2	-3	4	-154	-1	.	.	.	.	.
CCCN1CCC(=O)N([C@H](CN=[N+]=[N-])CC(C)C)CC1	3	-8	5	-31	-8	.	.	.	.	.
Cc1cccc(C)c1N(CC(=O)N1CCCC1)S(C)(=O)=O	3	5	1	10	4	.	.	.	.	.
O=C(COC(=O)c1ccc([N+](=O)[O-])s1)Nc1ccccc1	36	53*	-3	33	64*	82*	88*	50	20	-6
O=C(c1cc(-c2ccc(O)cc2)on1)N1CCCC1	7	14	16	10	39	.	.	.	.	.
Cc1ccc(S(=O)(=O)N2CCCCC2)cc1NC(=O)CNCc1ccco1	-6	-3	-1	23	-20	.	.	.	.	.
Cc1ccc(-c2noc(-c3c(C)noc3C)n2)cc1	32	1	-7	18	1	.	.	.	.	.
CC(C)(C)C(=O)N1CCN(c2ccc(NC(=O)c3ccco3)cc2)CC1	0	-2	-3	2	-22	.	.	.	.	.
Cc1ccc2oc(=O)c3cc(C(=O)N4CCN(C)CC4)sc3c2c1	-7	-9	1	-53	-13	.	.	.	.	.
O=C(NCc1ccccc1)C(c1ccc(C(F)(F)F)cc1)N1CCN(CCN2CCOCC2)CC1 (configuration not stated)	.	.	.	13	.	.	.	.	.	.
CC(O)(c1ccc(F)c(F)c1)c1nc(-c2ccc3ccccc3c2)cs1 (configuration not stated)	.	.	.	25	.	.	.	.	.	.
COc1cccc(/C=C2\SC(=S)N(CCCC(=O)Nc3ccc(C(=O)O)cc3)C2=O)c1	81*	84*	-4	9	84*	67*	76*	62*	58*	15
CCC(=O)Nc1nnc(-c2ccccn2)o1	8	6	-10	-80	-2	.	.	.	.	.
COc1ccc(-c2cc3cccc(OC)c3oc2=O)cc1	87*	80*	29	-293	81*	89*	90*	99*	88*	76*
Clc1cc2nc(-c3cccnc3Cl)[nH]c2cc1Cl	73*	38	-5	-207	77*	3	8	90*	59*	1
Cc1csc2nc(CSc3nncn3-c3ccccc3)c(Br)n12	1	1	3	18	-22	.	.	.	.	.
O=C(Nc1cccc(C(=O)O)c1)Nc1ccccc1Cl	97*	93*	10	-3	95*	98*	98*	103*	96*	75*
N/C(=N\OC(=O)CCCc1ccccc1)c1ccccn1	37	12	-3	4	50*	28	28	73*	73*	54*
CCN(CC)C(=O)Oc1ccc2c(=O)c(-c3ccc(OC)cc3)coc2c1	1	-11	-1	-13	-4	.	.	.	.	.
Cc1ccc(-c2nnc(Nc3ccccc3)o2)cc1	4	95*	37	-90	97*	-2	93*	75*	87*	37
CC(=O)Oc1ccc2c(=O)c(-c3nc4ccccc4s3)coc2c1	99*	94*	61*	-112	98*	45	39	30	72*	51*
CCC(=O)Nc1ccc2oc(-c3cccc(C)c3)nc2c1	98*	94*	.	i	99*	5	98*	103*	96*	75*
O=C1CCCC(=NNC(=O)c2cc3ccccc3cc2O)C1	88*	89*	.	-192	90*	89*	92*	101*	93*	88*
CS(=O)(=O)c1ccc2nc(NC(=O)Nc3ccccc3F)sc2c1	72*	6	-2	-7	33	-7	-2	1	5	-3
SMILES	SENP7 block	SENP8 block-1	Platelet DG rel	SENP8 block-2	SENP6 inh	SENP8 confirm	SENP6 confirm	SENP7 confirm	Casp3 select	Luc interf
O=C(c1cc(F)c(F)cc1Cl)N1CCN(S(=O)(=O)c2cccs2)CC1	-4	2	.	3	-9	.	.	.	.	.
COc1cccc(-c2csc(N3CCN(CC(=O)NNC(=O)c4ccc(Br)cc4)CC3)n2)c1	101*	2	7	5	-3	-8	-5	3	2	-6
Cc1nnc(NC(=O)C(C)Sc2nnc(-c3ccco3)n2C(C)C)s1 (configuration not stated)	2	2	10	7	-3	.	.	.	.	.
Cc1ccc(-c2c(C#N)c(N)n(-c3ccc(Cl)cc3)c(=O)c2C#N)cc1	.	.	.	-59	.	.	.	.	.	.
CCOC(=O)c1sc(NC(=O)c2ccc(S(=O)(=O)N(C)C)cc2)cc1C	4	-4	7	-4	-3	.	.	.	.	.
CCOC(=O)[C@]12CCC=C1N(Cc1ccc(Cl)cc1Cl)C(=O)[C@H](CC(=O)NCCCN1CCCC1=O)C2	.	.	.	14	.	.	.	.	.	.
c1ccc2nc(-c3ccc(-n4ccnc4)cc3)ccc2c1	72*	61*	2	-32	1	10	81*	43	-1	-1
COc1ccc(C(=O)O/N=C(\N)c2ccccc2)c(OC)c1	81*	82*	26	9	92*	76*	69*	89*	85*	72*
CN(C)c1ccc2nc3ccc(=O)cc-3sc2c1	.	.	.	-4	.	.	.	.	.	.
O=C(CCCN1C(=O)S/C(=C/c2ccccc2)C1=S)Nc1ccc(C(=O)O)cc1	45	72*	-8	12	66*	11	52*	72*	46	20
C=CC[C@@]12C=C(OC)C(=O)C(OC)=C1O[C@H](c1ccc3c(c1)OCO3)[C@H]2C	-8	2	-4	13	1	.	.	.	.	.
COc1ccc(C(=O)Nc2ccccc2C(=O)N/N=C/c2cccc3ccccc23)cc1	63*	4	92*	-30	60*	-11	22	42	45	2
C/C(=N\NC(=O)Cc1c(Cl)cccc1Cl)c1cccnc1	1	-3	2	5	-12	.	.	.	.	.
CNS(=O)(=O)c1ccc2c(c1)C(=O)c1cc(S(=O)(=O)NC)ccc1CC2	-8	11	.	36	6	.	.	.	.	.
O=C1OC(c2ccccc2)=C/C1=C/c1cccs1	57*	38	2	11	59*	24	37	46	35	20
O=C(Nc1cccnc1)c1cc2cc(Br)ccc2o1	92*	85*	2	5	91*	89*	88*	100*	91*	32
CCc1ccc(NC(=O)Nc2cccs2)cc1	47	57*	23	9	78*	2	56*	89*	53*	8
CCCCN1C(=O)N(CCc2ccc(F)cc2)S(=O)(=O)c2cc(C(F)(F)F)ccc21	-4	.	.	6	.	.	.	.	.	.
O=C(COC(=O)c1ccc(Br)o1)NCc1ccc(F)cc1	-4	-2	.	6	-9	.	.	.	.	.

Assay outcomes as filed in PubChem.
